Among the data in PubChem BioAssay (NCATS) are Potency values, retold here.

Inconclusive results are not listed. Where a call stands in place of a potency, no number is given. Calls of active or inactive are those of the source. Calls come from the whole dose curve; as a rule, active = well fitted cell-killing curve with a large enough effect; inconclusive = small, poorly fitted or top-dose-only effect; inactive = flat fitted curve, though single readings scatter.

The nature of this test: Cell Viability - LYMP1-003 - Assay at 40 hr (AID 964). Note: nearly all actives have a fitted effect of over 60% in size. Particulars: LYMP1-003 lymphoblastoid viability; series mostly up to 92.2 µM. The source says: NIH Chemical Genomics Center [NCGC]
NIH Molecular Libraries Screening Centers Network [MLSCN]
National Institutes of Environmental Health Sciences [NIEHS]
National Toxicology Program [NTP]
We have developed a 1536-well cell-based assay for quantitative high throughput screening (qHTS) against a number of cell lines to determine in vitro cytotoxicity of small molecules. This particular assay uses a human lymphoblastoid cell line (LYMP1-003) purchased from Coriell Institute for Medical Research.
NCGC Assay Protocol Summary:
The CellTiter-Glo luminescent cell viability assay (Promega) is a homogeneous method to measure the number of viable cells in culture. The end point readout of this assay is based on quantitation of intracellular ATP, an indicator of metabolic activity, using the luciferase reaction. Luciferase catalyzes the oxidation of beetle Luciferin to oxyluciferin and light in the presence of ATP. The luminescent signal is proportional to amount of ATP present.
Using the CellTiter-Glo luminescent cell viability assay, the amount of cellular ATP was measured in the lymphoblastoid cell line with complete culture medium following compound treatment for 40 hours. The assay was performed in opaque white Kalypsys 1536-well plates. In the screen, tetraoctylammonium bromide was used as positive control. Library compounds were measured for their ability to cause acute toxicity in the cell line, as reflected by a decrease in intracellular ATP levels, in a concentration-dependent manner. […] AC50 values were determined from concentration-response data modeled with the standard Hill equation.
qHTS protocol for CellTiter Glo lymphoblastoid cellular assay
[Step] [Parameter] [Value] [Description]
1. Reagent; 5 uL; 2500 lymphoblastoid cells/well
2. Time; 5 hr; 37 C incubation
4. Controls; 23 nL; Tetraoctylammonium bromide 6.4pM to 92 uM
5. Time; 40 hr; 37 C incubation
6. Reagent; 5 uL; CellTiter Glo reagent
7. Time; 30 min; Room Temperature
8. Detection; Luminescence; Viewlux plate reader
Keywords: cell viability, cytotoxicity, lymphoblastoid cell line, luminescence, NTPHTS, NTPHTS_NCGC, NIEHS, DSSTox, MLSMR, MLSCN, NIH Roadmap, qHTS, NCGC
For the compound `CC(=O)c1cc(C)oc1C`, the Potency result was “inactive”.

On to `NC(=O)NC(N)=O`, for which the Potency result is “inactive”. For `CC(C)N=C=NC(C)C`, the Potency result is “inactive”. With `CC1(N)CCC(C(C)(C)N)CC1` (stereo not given) the entry was “inactive”; with `CC(=O)Nc1cccc(N)c1`, “inactive”; with `C=C(C)C(=O)OC`, “inactive”.

Take `NC(=S)NNC(N)=S`: the Potency result was “inactive”. With `C=C(C)C(=O)OCCCCCCCCCC` the entry was “inactive”; with `CC(CCl)OC(C)CCl` (stereo not given), “inactive”; with `Nc1ccc(Cl)cc1[N+](=O)[O-]`, “inactive”. With `CCC=O` the entry was “inactive”. With `CCOc1ccccc1N` the entry was “inactive”; with `Nc1cccc(S(=O)(=O)O)c1`, “inactive”. Consider `O=C1CCCCC1`, for which the Potency result was “inactive”. The same measure for `C=CCCC`: “inactive”. Take `Cc1cc(C(=O)O)ccc1[N+](=O)[O-]`: the Potency entry was “inactive”. The same measure for `CCN(CC)c1cccc(O)c1`: “inactive”; for `Oc1c(Cl)ccc(Cl)c1Cl`: “inactive”; for `C/C=C(/C)C#N`: “inactive”. Consider `O=Nc1ccc(NO)cc1`, for which the Potency entry was “inactive”. Regarding `Cc1ccc(C)o1`, the Potency result was “inactive”. Turning to `O=[N+]([O-])c1cc(C(F)(F)F)ccc1Cl`, the Potency entry is “inactive”. With `Cc1ccc(Br)cc1` the entry was “inactive”. The same measure for `Nc1cc(Cl)c(N)c(Cl)c1`: “inactive”; for `C=C(C)C(N)=O`: “inactive”.

On to `Cc1cc([N+](=O)[O-])ccc1N`, for which the Potency entry was “inactive”.

`CC(=O)Nc1ccc(N)cc1`: the Potency result is “inactive”. `Cc1cc(C)c(N)cc1C`: the Potency entry was “inactive”. Take `Nc1cc(S(=O)(=O)O)ccc1O`: the Potency result was “inactive”. The same measure for `CC(=O)OCc1ccco1`: “inactive”. The same measure for `CCCCCNCCCCC`: “inactive”.

For `C1CCC2OC2C1` (stereo not given), the Potency result is “inactive”. As to `COC(=O)CCCC(=O)OC`, the Potency entry is “inactive”. With `CC(=O)c1nccs1` the entry was “inactive”; with `NC(=O)c1ccccc1[N+](=O)[O-]`, “inactive”; with `C(=C/c1ccccc1)/c1ccccc1`, “inactive”. The same measure for `O=P(O)(OCc1ccccc1)OCc1ccccc1`: “inactive”; for `C=CC(=O)NC(C)C`: “inactive”.

As to `O=C(O)c1ccccc1C(=O)O`, the Potency entry was “inactive”. Regarding `Nc1cccc(C(F)(F)F)c1`, the Potency result is “inactive”.
